# Data published in the supplement of paper PMC10105736.
# Values without a mark were called inactive.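 Rule for the calls: active = MAPPIT score above the 99th percentile of random reference set scores in the same batch; inactive = at or below it.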
# B1: Tpst (protein)
# chain: MRLPYRNKKVTLWVLFGIIVITMFLFKFTELRPTCLFKVDAANELSSQMVRVEKYLTDDNQRVYSYNREMPLIFIGGVPRSGTTLMRAMLDAHPDVRCGQETRVIPRILQLRSHWLKSEKESLRLQEAGITKEVMNSAIAQFCLEIIAKHGEPAPRLCNKDPLTLKMGSYVIELFPNAKFLFMVRDGRATVHSIISRKVTITGFDLSSYRQCMQKWNHAIEVMHEQCRDIGKDRCMMVYYEQLVLHPEEWMRKILKFLDVPWNDAVLHHEEFINKPNGVPLSKVERSSDQVIKPVNLEAMSKWVGQIPGDVVRDMADIAPMLSVLGYDPYANPPDYGKPDAWVQDNTSKLKANRMLWESKAKQVLQMSSSEDDNTNTIINNSNNKDNNNNQYTINKIIPEQHSRQRQHVQQQHLQQQQQQHLQQQQHQRQQQQQQREEESESEREAEPDREQQLLHQKPKDVITIKQLPLAGSNNNNINNNINNNNNNNNIMEDPMADT
# B2: RpS3 (protein)
# chain: MNANLPISKKRKFVSDGIFKAELNEFLTRELAEDGYSGVEVRVTPSRTEIIIMATKTQQVLGEKGRRIRELTAMVQKRFNFETGRIELYAEKVAARGLCAIAQAESLRYKLTGGLAVRRACYGVLRYIMESGAKGCEVVVSGKLRGQRAKSMKFVDGLMIHSGDPCNDYVETATRHVLLRQGVLGIKVKVMLPYDPKNKIGPKKPLPDNVSVVEPKEEKIYETPETEYKIPPPSKPLDDLSEAKVL
# B3: CG2034 (protein)
# chain: MLSNLVVTKQKVVLVIDELNRERIAPKFIGSLLHEQGQGADTIKALPTGVSLKHVATFEALIDKYANNNTGSTTDSNSTGFNVILPTLADLLCYQTPAFIFGFLNRLRRSDNVRRVFLWASPQHLQDPHADYILAGCEYLAELVLRLESDKLLSLISRKPGGGVSNRRYSCEVSKTQFKVTPLDGGLPAGASPKQPSPEAEQTTEPASSTFKIELDEDEVLARNALTLPYERTSEPSEGNIIYTPDADDDFDEEDPDEDLCI
# B4: Coa8 (protein)
# chain: MNKCFRCQPRISLFQFSLPRCYAAVQPGCPPPQEKPVVGLPHKPDPKTVKCDYIGPPDAQSNLRPYVRHYGDEETRLARSLRLKRIEVEAWNTDFWTKHNKRFYEEKEDFIRLHKESGTSEVSADQMSHFYKAFLDKNWRIHIMYNISWYLKNFDILTLAAAVQLQRLLALAKRRS
# B5: htl (protein)
# chain: MAAAWSWRASHSTITMTSGSLVVLFLLLSIWQPAVQVEGRRQMANSQEMIKDHLGARSQNKTPAITNNANQSSTSSADLDDGAADDDDNKADLPVNVSSKPYWRNPKKMSFLQTRPSGSLLTLNCHALGNPEPNITWYRNGTVDWTRGYGSLKRNRWTLTMEDLVPGDCGNYTCKVCNSLGCIRHDTQVIVSDRVNHKPILMTGPLNLTLVVNSTGSMHCKYLSDLTSKKAWIFVPCHGMTNCSNNRSIIAEDKDQLDFVNVRMEQEGWYTCVESNSLGQSNSTAYLRVVRSLHVLEAGVASGSLHSTSFVYIFVFGGLIFIFMTTLFVFYAIRKMKHEKVLKQRIETVHQWTKKVIIFKPEGGGDSSGSMDTMIMPVVRIQKQRTTVLQNGNEPAPFNEYEFPLDSNWELPRSHLVLGATLGEGAFGRVVMAEVNNAIVAVKMVKEGHTDDDIASLVREMEVMKIIGRHINIINLLGCCSQNGPLYVIVEYAPHGNLKDFLYKNRPFGRDQDRDSSQPPPSPPAHVITEKDLIKFAHQIARGMDYLASRRCIHRDLAARNVLVSDDYVLKIADFGLARDIQSTDYYRKNTNGRLPIKWMAPESLQEKFYDSKSDVWSYGILLWEIMTYGQQPYPTIMSAEELYTYLMSGQRMEKPAKCSMNIYILMRQCWHFNADDRPPFTEIVEYMDKLLQTKEDYLDVDIANLDTPPSTSDEEEDETDNLQKWCNY
# B6: AdSS (protein)
# chain: MSASATNGTHYEQLHQGRTKMYKSKVDVVLGAQWGDEGKGKVVDMLASDVDIVCRCQGGNNAGHTVVANGTEFDFHLLPSGVVNEKCVSVIGNGVVIHLPSLFDEVLKNEAKGLQHLENRLIISDRAHLVFDFHQHVDGMQEAEKGGKSLGTTKKGIGPAYSSKATRNGIRVGELLGDFNLFSEKFKSIVATHVRLFPSINVDVEAELARYKDYADKVRPYVKDTICFLHTALRNGKTILVEGANAAMLDIDFGTYPYVTSSNCSIGGVLTGLGLPPQTIGEVIGVVKAYTTRVGDGPFPTEQLNDIGDLLQTRGFEVGVTTKRKRRCGWLDIPLLKYTSLVNGYTCICLTKLDILDTLPEIKVAVAYKKPNGEKLDHFPGTIAELGNIEVEYAVLPGWQTSTEEVRNFKELPENAQSYVRLLESELSVPVRWVGVGKGRESIINVH
# B7: Vha26 (protein)
# chain: MALSDADVQKQIKHMMAFIEQEANEKAEEIDAKAEEEFNIEKGRLVQQQRLKIMEYYEKKEKQVELQKKIQSSNMLNQARLKVLKVREDHVSSVLDDARKRLGEVTKNQSEYETVLTKLIVQGLFQIMEPKVILRCREVDVPLVRNVLPAAVEQYKAQINQNVELFIDEKDFLSADTCGGVELLALNGRIKVPNTLESRLDLISQQLVPEIRNALFGRNVNRKFTD
# B8: shrb (protein)
# chain: MSFFGKMFGGKKEVAPTTGEAIQKLRETENMLIKKQEFLEAKIEDELNIARKNASKNKRVALQALKKKKRLEKQLQQIDGTLSTIEMQREALESANTNTAVLTTMKNAADALKRAHQNMDVDKVHDMMDDIAEQQDVAREISDAISNPVAFGADLDDEDLERELDELEQENFDKEIIGIPEPTPTLPEAPTEDLPEKAKEKKKATTTTAVEDDDDPDMKQLLSWSN
# B9: Dpy-30L1 (protein)
# chain: MEAKTDAPISPAPTTNPPAEAGKEPNASSNAQANPTAAPGAPPSGAIAVGQSTNPVAQQQQQPAVAKKPSSETNNMPTRQYLDQTVAPVLLHGMQALARERPTDPIQFLASYLLKHSNGCDENNASAAAVDNNS
# B10: Mst87F (protein)
# chain: MCCGPCGPCCGPCCGPCCGPCGPCGGGCGPCYGPNVCGPCYACGPCGGCYCGYPCC
# B11: spn-F (protein)
# chain: MEASAAKITPMASSMSASGSTNSPSSEKMNYALQVALQTIKERCIQLQRRVASMEEENQQLREASSRSEGAPRANEIGVTGDVLSLKAQVSELQRQKEQLEEHIGMVSNENRRLWSRLSQISKDQQLNALPSSTDSRAQQNQNLVRSKTFTQHSPNPHLRQKMLSDGIKDLSLEEIALDDFGASSEELGYPYNLQKVEETTSEPDANVDAKRCLDGLQELRREAMKQQQELRSVMTLLENRIALKPCPECAQKTIKKPEMADKSLETDDSLTSELKNYESQHNGHNGTPPSQRINIIQEKIKADAADAMEKTCPMCGKQYSSQVSFNAFREHVEMHFIDDALELESENSIERQFEFVSHAVGDF
# B12: Ubc2 (protein)
# chain: MSSTPAAGSAAEVATSSATSNAPSAPSTTASNVSNTSQPTTAGTPQARGGRGSNANGGASGSNAGGGDEPRKEAKTTPRISRALGTSAKRIQKELAEITLDPPPNCSAGPKGDNLYEWVSTILGPPGSVYEGGVFFLDIHFSPEYPFKPPKVTFRTRIYHCNINSQGVICLDILKDNWSPALTISKVLLSICSLLTDCNPADPLVGSIATQYLQNREEHDRIARLWTKRYAT
# B13: noi (protein)
# chain: METLLEQQRRLHEERERLVKLMVDEHATKKPGEKERIHSEHRLKYLMELHHNSTSQLRDLYEDKDNERKAEIAALSGPNEFNEFYARLKQIKQFYKSHPAEVSVPLSVEFDEMIRVYNNPDDMSALVEFTDEEGGGRYLDLNECYELYLNLRSVEKLDYITYLMSFDHVFDIPRERKNREYRIYIETLNDYLHHFILRIQPLLDLEGELLKVELDFQRQWLMGTFPGFSIKETESALANTGAHLDLSAFSSWEELASLGLDRLKSALVALGLKCGGTLEERAQRLFSTKGKSTLDPALMAKKPSAKTASAQSREHERHKEIAQLEALLYKYADLLSEQRAATKENVQRKQARTGGERDDSDVEASESDNEDDPDADDVPYNPKNLPLGWDGKPIPYWLYKLHGLNISYNCEICGNFTYKGPKAFQRHFAEWRHAHGMRCLGIPNTAHFANVTQIEDAITLWEKLKSQKQSERWVADQEEEFEDSLGNVVNRKTFEDLKRQGLL
# B14: Nup107 (protein)
# chain: MADSPFPRSSRSGLLRTTLNSSMPPQNLSHSLLILEKSNAEQNELSLMEDTGDDLDRGKSRMDVLFPQFFDVLQAQGNGQEAFEVIQSLTQVCRGVVEQLELEIDHGMGGEQGARQRESMLTWLRQEINTWRLLHALFYDRILLQTDRQADDEMQDGPTLGGSEKEVIQQLYALNATLREYQLVVDWLEACYDRGEQQNPLHAHDRMMAWENTLFQLENLQGAAFGKGHKIVTRLDPDAPVREKRPLHALDEEDNLRLSRAIFELIRAGRVDDGLKLCKHFGQTWRAAILEGWRLHEDPNFEQNVSVLHEKLPIEGNPRRDIWKRCAWMLADSKNYDEYSRATAGVFSGHLGSLKTLLHSNWHDLLWAHLKVQIDIRVESEIRGCCLKNYQPMPDDYWNGRMTMEQIFEELNVAKDASVRDFAQSQLGIIQRHLILDTCGELIQHMVRWVEKDTSQQSPHQLRFMAHIVLFLRQIGRVEQERQAEKIVAAYVEALIARGEPQLIAYYTASLSNPLQVQLYSRFLEQVEQKRPRELAVDAALQAGLDVEQITRVTVQNIRLAHQPLGEFGEPQSGEISAIDQRKISALEWLIHLPEQRGELLWQANAMIRTYLASSKVECMRQTFRMVPADIVQQLVSLYGSVDNIPPREECCLKEYLCYKAYLSGVDSFVEWNRLQQNRPKKPQTSHAASSQDNFTERMASERKEQAHRSEVVRWEHKVKEQAKQTIELLYNVLMFPDKGWLVDPFIAKLPENAVQLSWDHRLLQMEKLRSICIPEIALFLNEVMFKSGDFAGCVRLADEISSENRQLYKVYTKHKLAELLAKIADASLELLNSKLDPWGYPITT
# Assays:
# Experiment in all cases: MAPPIT interaction score (arbitrary units); higher = stronger binary interaction signal, active = hit call of the paper
# [1] = molecular target: Tsp96F; conditions: MAPPIT configuration: N-C; pair source set: screen_3
# [2] = molecular target: ninaD; conditions: MAPPIT configuration: N-C; pair source set: screen_3
# [3] = molecular target: TwdlW; conditions: MAPPIT configuration: N-N; pair source set: Lit-BS-16
# [4] = molecular target: U4-U6-60K; conditions: MAPPIT configuration: N-N; pair source set: DPIM
# [5] = molecular target: Uba4; conditions: MAPPIT configuration: N-N; pair source set: Curagen_high_conf
# [6] = molecular target: Uba5; conditions: pair source set: RRS
# [7] = molecular target: Usp16-45; conditions: MAPPIT configuration: N-N; pair source set: Curagen_low_conf
# [8] = molecular target: Vha13; conditions: MAPPIT configuration: N-C; pair source set: screen_4
# [9] = molecular target: Vps24; conditions: MAPPIT configuration: N-N; pair source set: Curagen_high_conf
# [10] = molecular target: Vps51; conditions: MAPPIT configuration: N-N; pair source set: screen_2
# [11] = molecular target: Vsx1; conditions: MAPPIT configuration: N-C; pair source set: screen_3
# [12] = molecular target: Vti1a; conditions: MAPPIT configuration: N-N; pair source set: Curagen_high_conf
# [13] = molecular target: Xbp1; conditions: MAPPIT configuration: N-N; pair source set: Curagen_low_conf
# [14] = molecular target: Yif1; conditions: MAPPIT configuration: N-N; pair source set: RRS
# [15] = molecular target: Yp2; conditions: MAPPIT configuration: N-N; pair source set: Curagen_high_conf
# 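Note: HEK293T cells with Epo stimulation, STAT-responsive firefly luciferase reporter, fold induction versus unstimulated cells divided by the larger fold induction of two negative controls lacking either bait or prey.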
binder,measurement,setting,value
B1,MAPPIT interaction score,[1],-0.524
same,MAPPIT interaction score,[2],0.243
B2,MAPPIT interaction score,[3],-0.331
B3,MAPPIT interaction score,[4],0.24
B4,MAPPIT interaction score,[5],2.52 (active)
B5,MAPPIT interaction score,[6]; MAPPIT configuration: N-C,-0.924
same,MAPPIT interaction score,[6]; MAPPIT configuration: N-N,-0.283
B6,MAPPIT interaction score,[7],1.38
B7,MAPPIT interaction score,[8],1.21
B8,MAPPIT interaction score,[9],0.054
B9,MAPPIT interaction score,[10],1.49
B10,MAPPIT interaction score,[11],0.606
B11,MAPPIT interaction score,[12],0.032
B12,MAPPIT interaction score,[13],-0.108
B13,MAPPIT interaction score,[14],-0.019
B14,MAPPIT interaction score,[15],0.235
